# In PubChem BioAssay AID588519 (ICCB-Longwood Screening Facility, Harvard Medical School, 2011):
# About 1,000 (0.67%) of roughly 150,000 compounds were called active. Cut-off read from the data, not from the text of the source: active = % elongation below about 90%; inactive = the rest, inconclusive results apart. Shown is part of a subset that was picked to be rich in actives.
# Target: Genome polyprotein (Poliovirus type 1 (strain Mahoney)) (UniProt P03300)
# Test: inhibitors of poliovirus polymerase RNA elongation – biochemical, fluorescence polarization, total intensity, primary screen (AID 588519); for z-score: compound at 16.7 µg/mL
# Details: stronger effect = lower value; for % elongation: compound at 16.7 µg/mL; for z-score: measured here: FP z-score
# [1] = measured here: total intensity read-out
# Chain of Genome polyprotein (Poliovirus type 1 (strain Mahoney)) (P03300 1749-2209 limits assumed): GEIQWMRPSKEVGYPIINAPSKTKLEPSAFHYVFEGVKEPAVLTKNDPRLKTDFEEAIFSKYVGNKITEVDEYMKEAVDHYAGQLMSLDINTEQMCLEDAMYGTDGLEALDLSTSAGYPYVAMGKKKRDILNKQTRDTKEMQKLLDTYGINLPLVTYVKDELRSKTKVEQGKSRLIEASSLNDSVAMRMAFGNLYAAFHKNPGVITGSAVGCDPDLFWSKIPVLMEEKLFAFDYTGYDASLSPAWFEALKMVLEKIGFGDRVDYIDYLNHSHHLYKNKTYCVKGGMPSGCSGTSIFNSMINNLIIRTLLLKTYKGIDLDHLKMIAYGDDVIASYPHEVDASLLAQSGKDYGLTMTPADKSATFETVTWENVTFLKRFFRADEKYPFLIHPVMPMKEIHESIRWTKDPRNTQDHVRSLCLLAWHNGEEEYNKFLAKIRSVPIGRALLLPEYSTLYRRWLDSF
Structure (SMILES),% elongation,z-score,% elongation [1]
COc1cccc(CN2CCc3nc(SCC(=O)Nc4ccccc4)[nH]c(=O)c3C2)c1,107% (inactive),-0.1,111%
Clc1nc(Nc2ccccc2)sc1/C=N/N1CCOCC1,149% (inactive),5.6,195%
CCC(Cc1ccccc1)NC(=O)c1ccco1 (configuration not stated),99% (inactive),-0.3,100%
Cc1cc(C)c(C(=O)COC(=O)c2ccc(N(C)C)cc2)c(C)c1,104% (inactive),-0.3,97%
CC(C)c1n[nH]c(=S)n1N,62% (active),-2.9,68%
COc1cc(/C=N/NS(=O)(=O)c2cc(C)ccc2C)cc(OC)c1O,104% (inactive),0.3,124%
O=C(c1cccc(Cl)c1)N1CCN(CCc2ccncc2)CC1,21% (active),-6.3,37%
COc1ccc(CN2CNc3c(c(C)nn3-c3ccccc3)C2)cc1,100% (inactive),-1,106%
CCN(CC)C(=O)C1Sc2nnc(-c3ccccc3)n2NC1c1ccccc1 (configuration not stated),101% (inactive),0.1,102%
CCn1c(=O)c(=O)n(CC)c2cc(N3CCCCC3)c(NC(=O)c3ccc(Cl)cc3)cc21,90% (active),-4.3,85%
O=C1c2ccccc2C(=O)N1CCN1c2cccc3cccc(c23)S1(=O)=O,100% (inactive),0.1,101%
CCN(CC)c1nc(C#N)nc(OC)n1,87% (active),-1.5,90%
O=C(ON1C(=O)CCC1=O)c1ccccc1,80% (active),-2.1,89%
CCOC(=O)c1c(NC(=O)Cc2coc3ccc(CC)cc23)sc2c1CCC2,-3% (active),-8.5,25%
CCOc1ccc(NC(=O)c2c(NCc3cccc(OC)c3OC)sc3c2CCC3)cc1,108% (inactive),0.4,114%
O=C1Nc2ccccc2C1=Nc1cccc(C(F)(F)F)c1,88% (active),-1.2,90%
Cc1c(NC(=O)Cc2ccc(S(=O)(=O)N3CCCCC3)cc2)c(=O)n(-c2ccccc2)n1C,102% (inactive),-0.1,108%
COCCNC(=O)N1c2ccccc2Sc2ccccc21,103% (inactive),0.4,100%
O=C(CSc1nnc2ccccn12)c1ccccc1,101% (inactive),0.1,103%
O=C(CCC(=O)c1ccccc1)c1ccccc1,100% (inactive),0.1,102%
N#CC(=C1C(=O)c2ccccc2C1=O)c1nc2ccccc2[nH]1,80% (active),-2.3,88%
CCOCCCNC(=O)c1c(NC(=O)Cc2coc3ccc(C)cc23)sc2c1CCC2,116% (inactive),0.1,114%
O=C(Nc1cccc(Cl)c1)N1CCC(n2nnc3cc(F)ccc32)CC1,102% (inactive),0.2,100%
CCOC(=O)c1c(N)sc2c1CC(C)(C)OC2,103% (inactive),0.4,106%
CC(C)n1c(-c2ccncc2)n[nH]c1=S,102% (inactive),0.7,103%
O=c1c(C=Nc2cc(Cl)ccc2O)c(O)n(C2CCCCC2)c(=O)n1C1CCCCC1,100% (inactive),0,100%
CCOC(=O)C1(C(=O)OCC)C(c2ccccc2)CC(=O)CC1c1ccccc1 (configuration not stated),99% (inactive),-0.3,96%

Structure (SMILES),% elongation,z-score,% elongation [1]
CCNC(=O)C1CCCN(S(=O)(=O)N(CC)c2ccc(OCC)cc2)C1 (configuration not stated),103% (inactive),0.5,105%
CCOC(=O)C(C(=O)c1ccccc1)C1(O)C(=O)c2ccccc2C1=O (configuration not stated),46% (active),-6.9,56%
Nc1ccc(N=C2C(=O)Nc3ccccc32)cc1,99% (inactive),-0.4,100%
O=C(CSC(=S)N1CCCC1)Nc1ccccc1OC(F)F,105% (inactive),0.5,104%
CCOCCCNC(=O)c1c(NC(=O)Cc2coc3c(C)c(C)ccc23)sc2c1CCC2,116% (inactive),0.1,117%
O=C(COC(=O)c1cccs1)NCc1cccs1,100% (inactive),-0.1,101%
CCn1c(C(C)C)n[nH]c1=S,103% (inactive),0.6,102%
CCOC(=O)C1(C(=O)OCC)CCN(S(=O)(=O)c2ccc(C)cc2)c2ccccc2C1=O,107% (inactive),0.2,102%
O=S(=O)(c1cc(S(=O)(=O)C(F)(F)F)c(Cl)c(S(=O)(=O)C(F)(F)F)c1)C(F)(F)F,98% (inactive),-0.2,95%
O=C(O)CN1C(=O)/C(=C2/OC(=O)c3ccccc32)SC1=S,101% (inactive),-0.1,99%
CC(C)CCSc1nc2ncn(C)c2c(=O)[nH]1,104% (inactive),0.4,108%
Cc1ccccc1CN1CCN(CC(=O)NCc2cccs2)C1=O,98% (inactive),-0.7,103%
CCOC(=O)C1=C(C)NC(=O)NC1c1c(Cl)nc2c(C)cccn2c1=O (configuration not stated),104% (inactive),0,109%
CCOc1ccc(S(=O)(=O)NCCSc2ccccc2)cc1,100% (inactive),-0.1,103%
CCCCN(C)C(=O)C1CCCN(c2nnc(C)c3c(C)n(-c4ccccc4)nc23)C1 (configuration not stated),101% (inactive),-0.1,103%
COC(=O)C(Cc1ccccc1)NC(=O)c1n[nH]c(=O)c2ccccc12 (configuration not stated),101% (inactive),-0.2,100%
CN(C)/N=C/C=C1\CCC/C(=C\C=N\N(C)C)C1=O,165% (inactive),6.6,154%
Cc1ccc(NC2=C/C(=N/S(=O)(=O)c3ccc(F)cc3)c3ccccc3C2=O)cc1C,102% (inactive),0.1,106%
CC(C)c1ccc(NC(=O)Cn2c3ncccc3c(=O)n2-c2ccccc2)cc1,33% (active),-5.2,49%
CCN(CC)CCN1COc2c(cc(Cl)c3cccnc23)C1,84% (active),-5.8,80%
N#CC1=C2Sc3ccccc3N2CC1=O,97% (inactive),-1,165%
CCC(=O)Nc1ccc(C(=O)n2nnc3ccccc32)cc1,104% (inactive),1,102%
OC1CCN(C(=S)Nc2ccccc2)CC1,101% (inactive),0,100%
O=C1c2ccccc2C(=O)C1c1ccc2ccccc2c1,93% (inactive),-1.3,92%
Cc1ccc2nc(-c3ccccn3)cc(C(=O)O)c2c1,103% (inactive),0.8,100%
CCn1c(SCc2cc(=O)oc3cc(NC(C)=O)ccc23)nnc1-c1ccccc1,100% (inactive),-0.5,111%
CC1CC(C)CN(C(=O)COC(=O)c2ccc(C#N)cc2)C1 (configuration not stated),101% (inactive),-0.2,102%
